Results reported in PubChem BioAssay (NCI).
Compounds without any hit were thinned out: in the full panel of roughly 83,000, 20% have a hit.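 Assay: single dose, 48 h. Readout: percent growth (0 = no net growth; negative = cell death). Active: <10.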 A number with no mark means an inactive call. The source made the active and inactive calls.

Experiments:
Assay in all cases: NCI-60 one-dose screen, 48 h (100 = growth as untreated, 0 = no growth, -100 = all killed)
Details in all cases: 10 µM unless noted
[1] = system: NCI-H23 lung
[2] = system: NCI-H226 lung
[3] = system: NCI-H322M lung
[4] = system: HOP-62 NSCLC
[5] = system: NCI-H460 lung
[6] = system: NCI-H522 lung
[7] = system: A549/ATCC NSCLC
[8] = system: 786-0 renal
[9] = system: COLO 205 colon
[10] = system: DU-145 prostate
[11] = system: K-562 leukemia
[12] = system: MALME-3M melanoma
[13] = system: MDA-MB-231 breast
[14] = system: RXF 393 renal
[15] = system: SF-268 CNS
[16] = system: SF-295 CNS
[17] = system: SF-539 CNS
[18] = system: UACC-257 melanoma
[19] = system: M14 melanoma

COc1cnc2c(c1)C(=O)c1c-2n(CCCN2CCN(C)CC2)c(=O)c2cc(Cl)ccc12
growth [1]: 47.9% | growth [2]: 30.4% | growth [3]: 49.3% | growth [4]: 20.5% | growth [5]: 6.14% (active) | growth [6]: 11.7% | growth [7]: 37.7% | growth [8]: 21.3% | growth [9]: 31.3% | growth [10]: 33.1% | growth [11]: -76.1% (active) | growth [12]: 75.4% | growth [13]: 48.6% | growth [14]: 46.9% | growth [15]: 35.7% | growth [16]: 35.5% | growth [17]: 14.7% | growth [18]: 14.1% | growth [19]: -54.4% (active)

COc1ccc(-c2cc(-c3cn(-c4cccc(Cl)c4)nc3-c3ccc(OC)cc3)[nH]c(=S)n2)cc1
growth [1]: 83% | growth [2]: 85.8% | growth [3]: 95.5% | growth [4]: 99.1% | growth [5]: 33.5% | growth [6]: 77.7% | growth [7]: 50.4% | growth [8]: 96.5% | growth [9]: 86.6% | growth [10]: 50.1% | growth [11]: 101% | growth [12]: 90.9% | growth [13]: 67.7% | growth [14]: 102% | growth [15]: 70.6% | growth [16]: 93% | growth [17]: 92.2% | growth [18]: 71.5% | growth [19]: 92%

CNC(=O)c1c(NC(=O)c2ccc(C(C)C)cc2)sc2c1CCC(=O)C2
growth [1]: -1.47% (active) | growth [2]: -24.5% (active) | growth [3]: 17.6% | growth [4]: 12% | growth [5]: 7.34% (active) | growth [6]: -26.3% (active) | growth [7]: 15.9% | growth [8]: 13% | growth [9]: -70.3% (active) | growth [10]: 23.4% | growth [11]: 1.86% (active) | growth [12]: -45.3% (active) | growth [13]: -55.9% (active) | growth [14]: -32.9% (active) | growth [15]: 15.3% | growth [16]: -29.4% (active) | growth [17]: -63.7% (active) | growth [18]: 1.16% (active) | growth [19]: -39.4% (active)

CCCCCCCC/C=C\CCCCCCCC(=O)OCCCCCC
growth [1]: 98.4% | growth [2]: 94.7% | growth [3]: 111% | growth [4]: 121% | growth [5]: 111% | growth [6]: 104% | growth [7]: 90.6% | growth [8]: 105% | growth [9]: 124% | growth [10]: 103% | growth [11]: 100% | growth [12]: 120% | growth [13]: 136% | growth [14]: 104% | growth [15]: 108% | growth [16]: 95.6% | growth [17]: 109% | growth [18]: 95.7% | growth [19]: 112%

CCOC(=O)c1cc(C(=O)OCC)c(C)nc1C
growth [1]: 102% | growth [2]: 105% | growth [3]: 106% | growth [4]: 102% | growth [5]: 111% | growth [6]: 103% | growth [7]: 101% | growth [8]: 106% | growth [9]: 109% | growth [10]: 109% | growth [11]: 91.4% | growth [12]: 104% | growth [13]: 107% | growth [14]: 117% | growth [15]: 108% | growth [16]: 107% | growth [17]: 103% | growth [18]: 107% | growth [19]: 111%

COc1ncnc2[nH]cc(CN3CCN(c4ccc(F)cc4)CC3)c12
growth [1]: 98.4% | growth [2]: 103% | growth [3]: 107% | growth [4]: 107% | growth [5]: 108% | growth [6]: 95.1% | growth [7]: 96.5% | growth [8]: 103% | growth [9]: 116% | growth [10]: 116% | growth [11]: 108% | growth [12]: 103% | growth [13]: 117% | growth [14]: 111% | growth [15]: 104% | growth [16]: 98.1% | growth [17]: 108% | growth [18]: 99.8% | growth [19]: 106%

O=C(CCl)Nc1cc(O)c2c(c1)C(=O)c1cccc(O)c1C2=O
growth [1]: -45% (active) | growth [2]: -20.6% (active) | growth [3]: 59% | growth [4]: -100% (active) | growth [5]: -43.5% (active) | growth [6]: -89% (active) | growth [7]: 91% | growth [8]: -71.5% (active) | growth [9]: -81.5% (active) | growth [10]: -82.5% (active) | growth [11]: -46.2% (active) | growth [12]: -72.9% (active) | growth [13]: -27.7% (active) | growth [14]: -67.1% (active) | growth [15]: -49.5% (active) | growth [16]: 61.7% | growth [17]: -32.3% (active) | growth [18]: 5.96% (active) | growth [19]: -33.2% (active)

Cn1c(=O)c2c(nc(N/N=C/c3ccccc3Cl)n2C)n(C)c1=O
growth [1]: 94.4% | growth [2]: 107% | growth [3]: 116% | growth [4]: 112% | growth [5]: 120% | growth [6]: 83.1% | growth [7]: 107% | growth [8]: 97.8% | growth [9]: 113% | growth [10]: 140% | growth [11]: 100% | growth [12]: 109% | growth [13]: 100% | growth [14]: 112% | growth [15]: 124% | growth [16]: 101% | growth [17]: 87.2% | growth [18]: 94.8% | growth [19]: 103%

Clc1ccccc1CNc1c2ccccc2nc2ccccc12
growth [1]: 21.6% | growth [2]: 38.9% | growth [3]: 27% | growth [4]: 40.9% | growth [5]: 8.83% (active) | growth [6]: 28.5% | growth [7]: 19.2% | growth [8]: 24.5% | growth [9]: 0.525% (active) | growth [10]: 31.8% | growth [11]: 5.33% (active) | growth [12]: 19% | growth [13]: 29% | growth [14]: 15% | growth [15]: 46.6% | growth [16]: 21.7% | growth [17]: 6.15% (active) | growth [18]: 44.3% | growth [19]: 18.1%

CSc1nc(N)c2[nH]c(-c3cc4ccccc4[nH]c3=O)nc2n1
growth [1]: 83.9% | growth [2]: 105% | growth [3]: 67% | growth [4]: 115% | growth [5]: 60.4% | growth [6]: 57.2% | growth [7]: 70.8% | growth [8]: 72.1% | growth [9]: 97.9% | growth [10]: 72.6% | growth [11]: 92.7% | growth [12]: 90.7% | growth [13]: 98.8% | growth [14]: 76.8% | growth [15]: 78.2% | growth [16]: 99.2% | growth [17]: 102% | growth [18]: 104% | growth [19]: 77.4%

CC1CCN(CCCCCOc2ccc3oc4ccc(Cl)cc4c(=O)c3c2)CC1
growth [1]: 73.6% | growth [2]: 94.7% | growth [3]: 79.8% | growth [4]: 77.1% | growth [5]: 26.6% | growth [6]: 52.9% | growth [7]: 47.5% | growth [8]: 45.8% | growth [9]: 21.7% | growth [10]: 78.9% | growth [11]: 9.6% (active) | growth [12]: 81.6% | growth [13]: 48% | growth [14]: 71% | growth [15]: 77.5% | growth [16]: 78.7% | growth [17]: 74.6% | growth [18]: 5.99% (active) | growth [19]: -54% (active)

CCN(CC)c1ccc(/C=N/NC(=O)c2ccc(S(C)(=O)=O)cc2)c(O)c1
growth [1]: 32.8% | growth [2]: 22.6% | growth [3]: 25% | growth [4]: 12.9% | growth [5]: 3.28% (active) | growth [6]: 9.91% (active) | growth [7]: 12.5% | growth [8]: 15.4% | growth [9]: 8.62% (active) | growth [10]: 24.5% | growth [11]: 12.4% | growth [12]: 14% | growth [13]: 43.2% | growth [14]: 28.6% | growth [15]: 21.8% | growth [16]: 21.4% | growth [17]: 4.01% (active) | growth [18]: -11.5% (active) | growth [19]: 3.37% (active)

Cc1c(C(=O)Nc2ccccc2F)sc2c(=O)[nH]cnc12
growth [1]: 94% | growth [2]: 102% | growth [3]: 94.1% | growth [4]: 96.1% | growth [5]: 51.6% | growth [6]: 66.6% | growth [7]: 88.3% | growth [8]: 98.4% | growth [9]: 97.8% | growth [10]: 112% | growth [11]: 47.4% | growth [12]: 88.3% | growth [13]: 86.2% | growth [14]: 107% | growth [15]: 106% | growth [16]: 85.4% | growth [17]: 109% | growth [18]: 88.7% | growth [19]: 75.1%

Cc1cccc(/C=N/n2c(-c3ccc(Cl)cc3)nc3c(Br)cc(Br)cc3c2=O)c1
growth [1]: 29.2% | growth [2]: 37.9% | growth [3]: 53.8% | growth [4]: 33.8% | growth [5]: 29.1% | growth [6]: 38.1% | growth [7]: 31.4% | growth [8]: 51.9% | growth [9]: 46.8% | growth [10]: 66.2% | growth [11]: 65.7% | growth [12]: 70% | growth [13]: 44.9% | growth [14]: 61.3% | growth [15]: 69.9% | growth [16]: 35.4% | growth [17]: 70% | growth [18]: 76.3% | growth [19]: 60.4%

CNCCCn1c2c(c3ccc(Cl)cc3c1=O)C(=O)c1cc(OC)cnc1-2
growth [1]: 34% | growth [2]: 43% | growth [3]: 61.8% | growth [4]: 17.6% | growth [5]: -77.3% (active) | growth [6]: 10.1% | growth [7]: -88.5% (active) | growth [8]: -85.1% (active) | growth [9]: 51.9% | growth [10]: -85.2% (active) | growth [11]: -66% (active) | growth [12]: 72.8% | growth [13]: 77.3% | growth [14]: 61.2% | growth [15]: 34.7% | growth [16]: 14.6% | growth [17]: 29.1% | growth [18]: 56.9% | growth [19]: 36%
